Measurements: PubChem BioAssay
Calls of active or inactive are those of the source.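 The calls were made as follows: active = inhibition over a set limit, the all-compound mean plus 3 SD, in both replicate runs; inconclusive = over that limit in just one replicate run; inactive = at or under that limit in both runs.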

experiment: RAM pathway blockade in budding yeast – dse1pr::URA3 reporter, 5-FOA selection, pilot screen (AID 869);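 also: 0% = DMSO wells with no growth and 100% = 10 µM 1-NA-PP1 with full growth; RAM network block rescues cells from 5-FOA so hits raise OD615 growth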; details: S. cerevisiae dse1pr::URA3 5-FOA growth, OD615, 2 d; at 10 µM; stronger effect = higher value; strain carries analog-sensitive mutant Cbk1 kinase

inhibition, inactive:
Nc1nc(Nc2ccccc2Br)nc(C(F)(F)F)n1 1.84%, O=C(c1ccc(F)cc1)c1cn[nH]c1-c1ccccc1O 2.42%, CC(C)NC(=O)CCCc1ccccc1 1.2%, COc1ccc(C2N(c3ccc(Cl)cc3)C(=O)C3CCCN32)cc1 (configuration not stated) 0.915%, Cn1c(CCNC(=O)C(C)(C)C)nc2ccccc21 2.58%, CCCCN1C(=O)C(O)(CC(=O)c2ccccc2OC)c2ccccc21 (configuration not stated) 1.89%, CCC(=O)Nc1c2c(nn1-c1ccc(F)cc1)CS(=O)C2 (configuration not stated) 0.265%, O=C(Cn1c(=O)oc2cc(S(=O)(=O)N3CCOCC3)ccc21)N1CCc2ccccc2C1 2.44%, O=C(CCCN1C(=O)c2ccccc2C1=O)Nc1ccccc1C(=O)N1CCOCC1 0.11%, CCCCn1c(CCC(=O)O)ccc1-c1cccs1 0.85%, FC(F)(F)c1nnc2ccc(-n3ccnc3)nn12 0.61%, CCOC(=O)C1Cc2ccccc2C(=O)O1 (configuration not stated) 0.47%, Cc1ccc(N2CCN(C(=O)c3ccccc3F)CC2)c(C)c1 -0.61%, CN=C1SC(CC(=O)Nc2ccccc2F)C(=O)N1C (configuration not stated) 1.99%, CC(=O)Nc1ccc(NC(=O)c2oc3cc(C)c(C)cc3c2C)cc1 2.38%, CC(=O)Nc1ccc(S(=O)(=O)Nc2cccc(C(=O)NC(C)(C)C)c2)cc1 1.53%, CCc1nnc(NC(=O)CCC(=O)O)s1 0.815%
